Our source for the Potency values is PubChem BioAssay AID1671189 (National Center for Advancing Translational Sciences (NCATS), 2021).

About 70 (6%) of roughly 1,100 compounds were called active. About 22% were inconclusive and are not listed. The call rests on the fitted dose curve; in most records, active means well fitted curve in the direction sought with a large enough effect; inconclusive means small, poorly fitted or top-dose-only effect, or another doubt; inactive means no such curve, though single readings can be large or run the other way. What follows is part of a selection rich in actives, with near analogues and random picks from the rest. Entries that show only a call come without a potency.
Potency means the concentration at half of the fitted maximal effect.

Chain of Polyunsaturated fatty acid lipoxygenase ALOX12 (Homo sapiens) (P18054 whole entry, looked up): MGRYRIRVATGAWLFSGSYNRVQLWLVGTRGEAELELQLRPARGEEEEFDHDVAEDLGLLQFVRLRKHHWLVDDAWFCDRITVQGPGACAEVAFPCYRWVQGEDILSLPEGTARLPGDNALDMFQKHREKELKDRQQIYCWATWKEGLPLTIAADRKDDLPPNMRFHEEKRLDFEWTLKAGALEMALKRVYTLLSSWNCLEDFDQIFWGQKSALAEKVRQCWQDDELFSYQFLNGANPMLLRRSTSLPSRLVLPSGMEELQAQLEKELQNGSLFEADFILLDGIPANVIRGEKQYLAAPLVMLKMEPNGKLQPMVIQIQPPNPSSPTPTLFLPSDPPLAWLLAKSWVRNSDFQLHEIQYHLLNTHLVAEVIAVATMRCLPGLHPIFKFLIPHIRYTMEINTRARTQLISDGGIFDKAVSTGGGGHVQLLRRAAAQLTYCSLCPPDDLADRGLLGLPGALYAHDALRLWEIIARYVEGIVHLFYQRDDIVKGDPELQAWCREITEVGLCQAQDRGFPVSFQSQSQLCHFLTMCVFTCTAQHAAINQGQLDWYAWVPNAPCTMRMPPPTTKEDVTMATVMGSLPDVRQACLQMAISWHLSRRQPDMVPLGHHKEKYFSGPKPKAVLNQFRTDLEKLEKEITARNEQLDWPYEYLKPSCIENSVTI

The experiment addresses Polyunsaturated fatty acid lipoxygenase ALOX12 (Homo sapiens) (UniProt P18054). Put plainly: Confirmatory qHTS assay for inhibitors of human arachidonate 12S-lipoxygenase (ALOX12): Round 2. The settings on record: purified human 12-LOX, xylenol orange absorbance; series mostly up to 125 µM. The method in brief: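 Activity was measured as hydroperoxide formation via ferrous/xylenol orange, taking the 573 nm to 405 nm absorbance ratio. Reaction: 40 uM arachidonic acid, 30 min at room temperature, after 15 min compound preincubation with 150 nM enzyme, pH 7.0 Hepes buffer.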
In general terms: qHTS replaces the single test concentration by a dilution series.
For the compound `CCOCCCNc1ncnc2c1CN(C1CCCNCC1)C(=O)CN2C` (stereo not given), the Potency entry is “inactive”.
For the compound `COc1ccc(N2CC3CCC(C2)N3C(C)=O)cc1`, the Potency result was “inactive”.
For the compound `NC(Cc1ccccc1)C(=O)N1CCC2(CC1)CN(C(=O)c1ccc(Cl)cc1)CCO2` (stereo not given), the Potency result was “inactive”.
With `O=C(NC1CCCCC1)N1Cc2[nH]cnc2C[C@H]1c1nc(-c2cccc([N+](=O)[O-])c2)no1`, the Potency is 6.31 µM (active).
`O=C(N1CCOCC1)N1CCCC1c1nnc2n1CCNC2` (stereo not given): the Potency result is “inactive”.
As to `O=C(C1CCCC1)N1Cc2ccccc2CC2(CCN(Cc3cccnc3)C2)C1` (stereo not given), the Potency entry was “inactive”.
For `O=C(c1ccccn1)N1CCn2c(nn(-c3ccc(Cl)cc3)c2=O)C1`, the Potency result is “inactive”.
In the case of `CN1CC(=O)N(C2CNC2)Cc2c(NC3CC3)ncnc21`, the Potency result was “inactive”.
As for `Clc1ccc(NCCN2CCCC2)cc1`, the figure is 90.2 µM (active).
As for `Nc1ccccc1CN1CCCC2(Cc3ccccc3CNC2=O)C1` (stereo not given), the entry is “inactive”; as for `O=Cc1ccccc1-c1ccc(O)cc1`, “inactive”; as for `COCCNC(=O)c1cc(C)nc2onc(C3CCCNC3)c12` (stereo not given), “inactive”.
The result for `CC(=O)NCCC(=O)N1Cc2ccccc2CC2(CCCN2CC2CCNCC2)C1` (stereo not given) reads “inactive”; that for `N#Cc1ccc(CN2CCn3c(nn(-c4cccc(Cl)c4)c3=O)C2)cc1`, “inactive”; that for `O=C1NCc2ccccc2CC12CCN(Cc1ccc(Cl)cc1)C2` (stereo not given), 27.5 µM (active).
As for `O=C(Nc1ccccc1)O[C@@H]1CO[C@H]2[C@@H]1OC[C@@H]2n1nnnc1SCc1ccco1`, the Potency entry is “inactive”.
Turning to `CN1CC(=O)N(C2CCNCC2)Cc2c1ncnc2N1CCc2ccccc2C1`, the Potency entry was “inactive”.
As for `CNC(=O)[C@@H](C1CCCCC1)N1CCC[C@H]1C(=O)N1CCC1`, the Potency is 15.8 µM (active).
Regarding `C#CCN(C)C(=O)[C@@H]1CCCN1[C@H](CC(C)C)C(=O)NC`, the Potency result is “inactive”.
With `O=[S+]([O-])(c1ccccc1)N1CC(Oc2ccc(F)c(F)c2)C1`, the Potency entry is “inactive”.
With `Cc1ccc2nc(C3CCCN(Cc4ccccc4)C3)[nH]c(=O)c2c1` (stereo not given), the Potency entry is “inactive”.
Take `CCOCCCNc1ncnc2c1CN(C1CCNCC1)C(=O)CN2C`: the Potency entry is “inactive”.
As for `O=C1NCc2ccccc2CC12CCN(Cc1c(F)cccc1F)C2` (stereo not given), the entry is “inactive”; as for `Cn1nc(C2CCCN2)c2c(C(=O)NCc3cccs3)cc(C3CC3)nc21` (stereo not given), “inactive”; as for `CC(=O)NC(c1ccco1)c1cc(Cl)c2cccnc2c1O` (stereo not given), 4.85 µM (active).
As for `OCC1CN(c2ncccn2)CC12CCN(Cc1cccc3[nH]ccc13)CC2` (stereo not given), the entry is “inactive”; as for `CC(=O)NC1CC2(CCN(C(=O)Cc3c(C)noc3C)CC2)Oc2ccccc21` (stereo not given), “inactive”.
Consider `O=C1NCc2ccccc2CC12CCN(Cc1ccc(F)c(Cl)c1)CC2`, for which the Potency result is “inactive”.
As for `O=C(O)c1ccc(-c2cnccn2)cc1`, the entry is “inactive”; as for `O=C(O)CCC(=O)N1Cc2ccccc2CC2(CCCN2CC2CCNC2)C1` (stereo not given), “inactive”.
